# The entries come from a sample that favours the strongest signals as a whole.
# Legend:
# Experiment in all cases: glycan array binding signal (z-score within array); higher = stronger binding
# Conditions in all cases: glycan notation: IUPAC condensed, linker removed
# [1] = molecular target: Fuc(a1-2)Gal(b1-3)[Fuc(a1-4)]GlcNAc(b1-2)Man(a1-3)[Fuc(a1-2)Gal(b1-3)[Fuc(a1-4)]GlcNAc(b1-2)Man(a1-3)]Man(b1-4)GlcNAc(b1-4)GlcNAc
# In short: (§1)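 The Consortium for Functional Glycomics database supplied 3228 glycan arrays, of which those lacking an available protein sequence were dropped. The binding signal, a within-array Z-score, was averaged across arrays of the same protein sequence and across linkers. Negative scores can be read as non-binding.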
# [2] = molecular target: Fuc(a1-2)Gal(b1-4)Fuc(a1-3)]GlcNAc(b1-2)Man(a1-3)[Fuc(a1-2)Gal(b1-4)[Fuc(a1-3)]GlcNAc(b1-2)Man(a1-6)]Man(b1-4)GlcNAc(b1-4)GlcNAc
# In short: as §1
# Fuc(a1-2)Gal(b1-4)GlcNAc = molecular target: Fuc(a1-2)Gal(b1-4)GlcNAc
# In short: as §1
# [3] = molecular target: Fuc(a1-2)Gal(b1-4)[Fuc(a1-3)]GlcNAc(b1-2)[Fuc(a1-2)Gal(b1-4)[Fuc(a1-3)]GlcNAc(b1-4)]Man(a1-3)[Fuc(a1-2)Gal(b1-4)[Fuc(a1-3)]GlcNAc(b1-2)Man(a1-6)]Man(b1-4)GlcNAc(b1-4)GlcNAc
# In short: as §1
# [4] = molecular target: Fuc(a1-2)Gal(b1-4)[Fuc(a1-3)]GlcNAc(b1-3)Gal(b1-4)[Fuc(a1-3)]GlcNAc(b1-3)Gal(b1-4)[Fuc(a1-3)]GlcNAc
# In short: as §1
# [5] = molecular target: Fuc(a1-2)Gal6S(b1-4)Glc6S
# In short: as §1
# [6] = molecular target: Fuc(a1-2)[GalNAc(a1-3)]Gal
# In short: as §1
# [7] = molecular target: Fuc(a1-2)[GalNAc(a1-3)]Gal(b1-3)GalNAc(a1-3)[Fuc(a1-2)]Gal(b1-4)GlcNAc
# In short: as §1
# [8] = molecular target: Gal(a1-3)Gal(b1-4)GlcNAc(b1-2)Man
# In short: as §1
# [9] = molecular target: Gal(a1-3)Gal(b1-4)[Fuc(a1-3)]GlcNAc(b1-2)Man(a1-3)[Gal(a1-3)Gal(b1-4)[Fuc(a1-3)]GlcNAc(b1-2)Man(a1-6)]Man(b1-4)GlcNAc(b1-4)GlcNAc
# In short: as §1
# Gal(a1-4)Gal(b1-4)Glc = molecular target: Gal(a1-4)Gal(b1-4)Glc
# In short: as §1
# [10] = molecular target: Gal(b1-3)GlcNAc(a1-6)Gal(b1-4)GlcNAc
# In short: as §1
# [11] = molecular target: Gal(b1-3)GlcNAc(b1-3)Gal(b1-4)GlcNAc(b1-2)Man(a1-3)[Gal(b1-3)GlcNAc(b1-3)Gal(b1-4)GlcNAc(b1-2)Man(a1-6)]Man(b1-4)GlcNAc(b1-4)GlcNAc
# In short: as §1
# [12] = molecular target: Gal(b1-4)GlcNAc(b1-2)Man(a1-6)[Man(a1-3)]Man(b1-4)GlcNAc(b1-4)GlcNAc
# In short: as §1
# [13] = molecular target: Gal(b1-4)GlcNAc(b1-3)Gal(b1-4)GlcNAc(b1-2)Man(a1-3)[Gal(b1-4)GlcNAc(b1-3)Gal(b1-4)GlcNAc(b1-2)Man(a1-6)]Man(b1-4)GlcNAc(b1-4)GlcNAc
# In short: as §1
# [14] = molecular target: Gal(b1-4)GlcNAc(b1-3)Gal(b1-4)GlcNAc(b1-2)[Gal(b1-4)GlcNAc(b1-3)Gal(b1-4)GlcNAc(b1-6)]Man(a1-6)[Gal(b1-4)GlcNAc(b1-3)Gal(b1-4)GlcNAc(b1-2)Man(a1-3)]Man(b1-4)GlcNAc(b1-4)GlcNAc
# In short: as §1
# [15] = molecular target: Gal(b1-4)GlcNAc(b1-3)Gal(b1-4)GlcNAc(b1-2)[Gal(b1-4)GlcNAc(b1-3)Gal(b1-4)GlcNAc(b1-6)]Man(a1-6)[Gal(b1-4)GlcNAc(b1-3)Gal(b1-4)GlcNAc(b1-2)Man(a1-3)]Man(b1-4)GlcNAc(b1-4)[Fuc(a1-6)]GlcNAc
# In short: as §1
# [16] = molecular target: Gal(b1-4)GlcNAc(b1-3)Gal(b1-4)GlcNAc(b1-3)Gal(b1-4)GlcNAc
# In short: as §1
# [17] = molecular target: Gal(b1-4)GlcNAc(b1-3)Gal(b1-4)GlcNAc(b1-3)Gal(b1-4)GlcNAc(b1-2)Man(a1-3)[Gal(b1-4)GlcNAc(b1-3)Gal(b1-4)GlcNAc(b1-3)Gal(b1-4)GlcNAc(b1-2)Man(a1-6)]Man(b1-4)GlcNAc(b1-4)GlcNAc
# In short: as §1
# [18] = molecular target: Gal(b1-4)GlcNAc(b1-3)Gal(b1-4)GlcNAc(b1-3)Gal(b1-4)GlcNAc(b1-3)Gal(b1-4)GlcNAc(b1-3)Gal(b1-4)GlcNAc(b1-2)Man(a1-3)[Gal(b1-4)GlcNAc(b1-3)Gal(b1-4)GlcNAc(b1-3)Gal(b1-4)GlcNAc(b1-3)Gal(b1-4)GlcNAc(b1-3)Gal(b1-4)GlcNAc(b1-2)Man(a1-6)]Man(b1-4)GlcNAc(b1-4)[Fuc(a1-6)]GlcNAc
# In short: as §1
# [19] = molecular target: Gal(b1-4)GlcNAc(b1-3)Gal(b1-4)GlcNAc(b1-3)GalNAc
# In short: as §1
# [20] = molecular target: Gal(b1-4)GlcNAc(b1-3)[Fuc(a1-3)GlcNAc(b1-6)]Gal(b1-4)Glc
# In short: as §1
# Gal(b1-6)Gal = molecular target: Gal(b1-6)Gal
# In short: as §1
# [21] = molecular target: Gal3S(b1-4)[Fuc(a1-3)]Glc6S
# In short: as §1
# Gal6S(b1-3)GlcNAc = molecular target: Gal6S(b1-3)GlcNAc
# In short: as §1
# GalNAc(b1-4)Gal(b1-4)Glc = molecular target: GalNAc(b1-4)Gal(b1-4)Glc
# In short: as §1
# GalNAc(b1-4)GlcNAc = molecular target: GalNAc(b1-4)GlcNAc
# In short: as §1
# [22] = molecular target: GalNAc(b1-4)GlcNAc(b1-3)GalNAc(b1-4)GlcNAc
# In short: as §1
# [23] = molecular target: GlcNAc(b1-2)Man(a1-3)[GlcNAc(b1-2)Man(a1-6)]Man(b1-4)GlcNAc(b1-4)[Fuc(a1-6)]GlcNAc
# In short: as §1
# [24] = molecular target: GlcNAc(b1-2)[GlcNAc(b1-6)]Man(a1-6)[GlcNAc(b1-2)Man(a1-3)]Man(b1-4)GlcNAc(b1-4)[Fuc(a1-6)]GlcNAc
# In short: as §1
binder,measurement,setting,value
"Erv46-EDTA (Saccharomyces cerevisiae), P39727 (protein) MKFLVNVALVFMVVYISYIYAAAPEHHHHHHDYDIPTTENLYFQGAMDSVVTRPQLVVDRDRHAKLELNMDVTFPSMPCDLVNLDIMDDSGEMQLDILDAGFTMSRLNSEGRPVGDATELHVGGNGDGTAPVNNDPNYCGPCYGAKDQSQNENLAQEEKVCCQDCDAVRSAYLEAGWAFFDGKNIEQCEREGYVSKINEHLNEGCRIKGSAQINRIQGNLHFAPGKPYQNAYGHFHDTSLYDKTSNLNFNHIINHLSFGKPIQSHSKLLGNDKRHGGAVVATSPLDGRQVFPDRNTHFHQFSYFAKIVPTRYEYLDNVVIETAQFSATFHSRPLAGGRDKDHPNTLHVRGGIPGMFVFFEMSPLKVINKEQ",glycan array binding signal (z-score),[1],0.467
same,glycan array binding signal (z-score),[2],3.11
same,glycan array binding signal (z-score),Fuc(a1-2)Gal(b1-4)GlcNAc,-0.508
same,glycan array binding signal (z-score),[3],2.34
same,glycan array binding signal (z-score),[4],-0.775
same,glycan array binding signal (z-score),[5],0.075
same,glycan array binding signal (z-score),[6],-0.619
same,glycan array binding signal (z-score),[7],-0.454
same,glycan array binding signal (z-score),[8],0.805
same,glycan array binding signal (z-score),[9],2.74
same,glycan array binding signal (z-score),Gal(a1-4)Gal(b1-4)Glc,0.54
same,glycan array binding signal (z-score),[10],-0.279
same,glycan array binding signal (z-score),[11],0.126
same,glycan array binding signal (z-score),[12],-0.001
same,glycan array binding signal (z-score),[13],4.93
same,glycan array binding signal (z-score),[14],2.71
same,glycan array binding signal (z-score),[15],2.65
same,glycan array binding signal (z-score),[16],0.66
same,glycan array binding signal (z-score),[17],3.36
same,glycan array binding signal (z-score),[18],1.81
same,glycan array binding signal (z-score),[19],2.4
same,glycan array binding signal (z-score),[20],-0.11
same,glycan array binding signal (z-score),Gal(b1-6)Gal,-0.241
same,glycan array binding signal (z-score),[21],0.233
same,glycan array binding signal (z-score),Gal6S(b1-3)GlcNAc,-0.805
same,glycan array binding signal (z-score),GalNAc(b1-4)Gal(b1-4)Glc,-0.674
same,glycan array binding signal (z-score),GalNAc(b1-4)GlcNAc,0.697
same,glycan array binding signal (z-score),[22],-0.443
same,glycan array binding signal (z-score),[23],6.37
same,glycan array binding signal (z-score),[24],1.14

# From the supplement of paper PMC8728848
